# D2 ag-1: Beta-Arrestin HTS for Positive Allosteric Modulators of the Human D2 Dopamine Receptor: Agonists | 0.084% of 360,000 active | DiscoveRx PathHunter D2 beta-arrestin, luminescence, 90 min; 100% = 57 uM dopamine signal | activation, % (no concentration beside the values); in the data active means activation above about 40%
# Target sequence (P14416 whole entry, looked up): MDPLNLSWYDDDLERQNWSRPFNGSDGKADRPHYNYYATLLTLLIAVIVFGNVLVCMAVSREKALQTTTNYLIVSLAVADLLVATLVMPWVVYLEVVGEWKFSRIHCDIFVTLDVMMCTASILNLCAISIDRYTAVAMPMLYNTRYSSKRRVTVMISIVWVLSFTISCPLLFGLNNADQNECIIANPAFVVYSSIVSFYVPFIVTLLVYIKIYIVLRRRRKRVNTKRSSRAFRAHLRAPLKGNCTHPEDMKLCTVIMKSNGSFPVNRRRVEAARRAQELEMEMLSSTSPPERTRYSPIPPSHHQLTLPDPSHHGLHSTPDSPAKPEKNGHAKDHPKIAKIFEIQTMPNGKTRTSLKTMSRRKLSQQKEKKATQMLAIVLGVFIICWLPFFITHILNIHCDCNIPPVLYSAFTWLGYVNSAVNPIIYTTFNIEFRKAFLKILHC
#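 Agonist mode: compounds alone added to overnight-plated D2 PathHunter cells for 90 min at 37 C, with 57 uM final dopamine (EC100) defining full response. Beta-arrestin recruitment detected by chemiluminescent reagent, read after 1 h at ambient temperature.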
# D2 antagonist: HTS Assay for Allosteric Antagonists of the Human D2 Dopamine Receptor: Primary Screen for Antagonists. inhibition, % at 10 µM. 2% of 340,000 active. D(2) dopamine receptor (Homo sapiens), P14416. HEK293 TREx D2 cells, calcium flux, dopamine EC80; in the data active means inhibition above about 30%; inactive means below that, where a call was filed; further: 0% is about no effect
#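 Cells plated overnight at 30 C with tetracycline; no-wash calcium dye, 30–90 min RT; 10 s baseline; compound pinned; 180 s read; EC80 dopamine added; another 180 s read.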
# D2 PAM-1: Beta-Arrestin HTS for Positive Allosteric Modulators of the Human D2 Dopamine Receptor: Potentiators; D(2) dopamine receptor (Homo sapiens), P14416; DiscoveRx D2 beta-arrestin cells, luminescence, 90 min; 100% = 57 uM dopamine signal; potentiation, % (no concentration beside the values); 0.23% of 360,000 active; AID 624464, 2012; in the data active means potentiation above about 50%
#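 PathHunter beta-arrestin assay in DiscoveRx D2 cells. Compounds were added with an EC20 of dopamine (50 nM final) for 90 min at 37 deg C. Luminescence was read 1 h after detection reagent, with 57 uM dopamine as the EC100 control.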
# D2 ag-2: HTS Assay for Allosteric Agonists of the Human D2 Dopamine Receptor: Primary Screen for Agonists; activation, % at 2 µM; D(2) dopamine receptor (Homo sapiens), P14416; 0.53% of 340,000 active; AID 485358, 2010; HEK293 T-REx D2 cells, calcium flux agonist mode;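 active means activation over 3 SD above normal in the single-dose calcium agonist read, cut at about 30% in these data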; further: 0% is about no effect
#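 HEK293 Trex D2 cells, tetracycline-induced, o/n 30 C 5% CO2; no-wash Ca dye, RT 30–90 min; 10-cycle baseline, 23 nl cpd added, kinetic Ca read 180 s; agonist hits = positive Ca response.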
# D2 PAM-2: HTS Assay for Positive Allosteric Modulators of the Human D2 Dopamine Receptor: Primary Screen for Potentiators; D(2) dopamine receptor (Homo sapiens), P14416; HEK293 T-REx D2, calcium flux, EC20 dopamine potentiation; potentiation, % at 10 µM; 0.34% of 340,000 active; AID 485347, 2010;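 active means potentiation over 3 SD above the plate norm, cut at about 30% in these data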; further: 0% is about no effect
#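 Cells plated with tetracycline inducer and held overnight at 30 C; calcium dye loaded 30–90 min at room temperature; baseline taken, compound added and read 180 s; EC20 dopamine then added and read 180 s.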
# * hit, by the source's call; ? = inconclusive; . = no result given. Most compounds without a hit are left out; they make up all but 2.4% or so of the library.
SMILES,D2 ag-1,D2 antagonist,D2 PAM-1,D2 ag-2,D2 PAM-2
COc1cc(NC(=O)Cc2c(C(=O)O)n(C)c3ccccc23)cc(OC)c1OC,5,.,-4,.,.
Cc1ccc(C)c(N2CCN(CCCNC(=O)CCC(=O)N3CCOc4ccc(Cl)cc43)CC2)c1,.,56*,.,4,-23
Cc1cc(NS(=O)(=O)c2ccc(NC(=O)COc3c(C)ccc(C)c3C)cc2)nc(C)n1,.,.,.,0,-4
CC1Cc2cccc3c(O)c(C(=O)c4nn[nH]n4)c(=O)n1c23 (configuration not stated),-3,-4,-3,0,-1
COc1ccc(NC(=O)CC2SC(N3CCOCC3)=NC2=O)c(OC)c1 (configuration not stated),2,.,-5,.,.
CCCCNC(=O)C(NC(=O)c1cccc2ccccc12)C(=O)c1ccccc1 (configuration not stated),-7,.,-8,.,.
O=C(NC(c1ccc(Cl)cc1)c1ccsc1)C1CCN(CCOc2ccc(Cl)cc2)CC1 (configuration not stated),-2,.,-15,.,.
Cc1ccc(NNC(=O)c2cc(C)on2)c(C)c1,2,-8,-2,1,7
COc1ccc(CN2CCN(Cc3ccc(C)cc3)C(CCO)C2)cc1OC (configuration not stated),-1,14,-22,0,12
COc1cc(/C=N/NC(=O)c2cccc3ccccc23)cc(OC)c1OC,-2,30*,3,-3,-11
Cc1ccc(S(=O)(=O)N(C)C)cc1NC(=S)N(CCC#N)Cc1cccnc1,-5,43*,-16,0,-13
COc1ccc(-n2nnnc2SCC(=O)c2cccc(OC)c2)cc1,-1,14,0,1,-5
Cc1ccc(Cn2ncc3c(N4CCN(C)CC4)ncnc32)cc1,5,55*,-11,0,-33
CC1(NC(=O)C2CCCCC2)CCS(=O)(=O)C1 (configuration not stated),-18,42*,0,2,-3
COc1ccc(-c2[nH]ncc2CN2CCC(O)(c3ccc(Cl)cc3)CC2)cc1,2,18,-12,-1,-22
O=c1c2ccccc2[nH]c(=S)n1CCN1CCN(Cc2ccccc2)CC1,-4,52*,-22,0,-29
COC(=O)c1cccc(-c2ccc(/C=N/N3C(=O)C4C5C=CC(C6CC56)C4C3=O)o2)c1 (configuration not stated),0,32*,-6,0,-1
CCOC(=O)Cc1csc(NC(=O)COc2ccc3ccccc3c2)n1,-1,59*,3,1,-4
Cc1ccc(C(=O)CN(C(=O)c2ccc(Cl)cc2)N2C(=O)c3ccccc3C2=O)cc1,-1,-7,-3,-1,-2
O=C(Nc1nc2ccc(F)cc2s1)C1CCN(S(=O)(=O)c2cc([N+](=O)[O-])ccc2Cl)CC1,11,15,?,1,-2
Cc1cc(N2CCOCC2)n2nc(C)c(-c3ccc(Cl)cc3)c2n1,-5,33*,-4,1,1
Cc1ccc(CNC(=O)c2cc(C3CC3)nc3c2cnn3C(C)C)cc1,2,39*,-43,-1,-37
CC(CCc1ccccc1)NC(=O)c1ccccc1 (configuration not stated),-3,.,-5,.,-8
COCC(C)NC(=O)CCS(=O)(=O)c1nc(-c2ccc(OC)cc2)cc(C(F)(F)F)n1 (configuration not stated),-2,-9,-29,-1,39*
O=C(Nc1cc(C(F)(F)F)ccc1N1CCOCC1)c1cncc(Br)c1,0,31*,-3,0,-6
SMILES,D2 ag-1,D2 antagonist,D2 PAM-1,D2 ag-2,D2 PAM-2
CN=c1c([N+](=O)[O-])nn(-c2ccc3c(c2)OCCO3)n1O,42*,2,25,-1,3
O=C(Nc1c(O)c2ccccc2oc1=O)c1ccccc1Cl,.,.,.,2,14
CCC(=O)Nc1nnc(/C=C/c2ccc(OC)cc2)s1,6,35*,1,0,11
COc1ccccc1N1CCN(Cc2cc(=O)n3ccsc3n2)CC1,-1,-3,-49,0,41*
c1ccc(Cc2nnc3n2CCCCC3)cc1,-1,-7,-14,0,-4
CC(NC(=O)Oc1cccc2ccccc12)c1ccccc1 (configuration not stated),-1,.,1,.,.
COc1ccc(-c2cc(C(F)(F)F)nc(SCCC(=O)Nc3cccc(O)c3)n2)cc1,.,.,.,-1,4
COc1ccc(NC(=O)COC(C)=O)cc1Cl,-5,13,-3,0,-3
Cc1nc2ccc(NC(=O)c3ccc4ccccc4n3)cc2s1,-2,-4,-3,-2,31*
CCS(=O)(=O)N1CCC(C(=O)NCCCN2CCC(Cc3ccccc3)CC2)CC1,0,5,-4,1,-10
COc1ccccc1NC(=O)Nc1nc(CC(=O)Nc2cc(F)ccc2F)cs1,-2,14,56*,0,-5
CCc1ccc(OC(=O)c2cccnc2)cc1,-6,32*,-6,-2,2
O=C(CSCc1cc(=O)c2cc(F)ccc2[nH]1)Nc1ccccc1Cl,.,.,.,.,1
CCc1ccc(NCc2cc3cc4c(cc3n(CC(=O)Nc3ccc(C)cc3)c2=O)OCO4)cc1,.,.,.,-2,5
Cc1cccc(N2CCN(C(=O)c3oc(=O)c4ccccc4c3-c3ccccc3)CC2C)c1 (configuration not stated),.,.,.,0,-9
Cc1ccc(C(=O)N2CCCC(CCC(=O)N3CCN(c4ccccn4)CC3)C2)cc1C (configuration not stated),-3,1,-5,2,5
COc1ccc(/C=C/C(=O)O)cc1COc1cccc(C)c1,2,40*,-9,0,-19
CC(=O)c1cc2cc(O)ccc2o1,-2,-10,-9,1,-3
CCN(CC)C(CNS(=O)(=O)c1ccc(Cl)cc1)c1ccccc1 (configuration not stated),-10,39*,-8,-1,1
COc1ccc(/C=C/C(=O)O/N=C(\N)c2ccccc2)cc1OC,14,-1,52*,0,-1
Cc1cc(C)n2nc(SCc3ncc(-c4ccccc4)o3)nc2n1,-6,-7,-13,0,11
Cn1c2c(c(=O)n(C)c1=O)C1(C(=O)Nc3ccccc31)C(C#N)=C(N)O2 (configuration not stated),10,.,54*,.,.
CCc1c(C)nc2[nH]ncn2c1=O,1,.,-11,.,.
O=C(CCCn1c2ccccc2c(=O)c2ccccc21)Nc1ccc(F)cc1Cl,.,.,.,-1,.
O=C(NC1CC2CCC(C1)N2Cc1ccco1)c1ccccc1 (configuration not stated),-1,.,-37,.,-5
O=C(Nc1ccc(F)c(F)c1)c1ccc(-n2cncn2)c([N+](=O)[O-])c1,14,-27,2,0,-7
